Test results from PubChem BioAssay AID1159580 (chemical genetic matrix, 2015).
In all, about 5,500 compounds went through this assay and about 2,000 (36%) were called active. About 18% were inconclusive and are not listed. No stated cut-off is given here; in the data, active means normalized growth mostly below about 0.91 (no sharp cut-off); inconclusive means no clear call, values can overlap the other calls; inactive means mostly above about 0.92. Some of the results follow.

Experiment: chemical genetic growth profiling, strain panel (AID 1159580);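 further: tested at 20 µM; growth read once vehicle control cultures reached saturation at 30 °C; 1 = growth at the plate median or of vehicle wells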
Settings: growth OD
[1] = S. cerevisiae deletion strains, locus YDL101C, strain DUN1, stronger effect = lower value
[2] = S. cerevisiae deletion strains, locus YJL095W, strain BCK1, stronger effect = lower value
[3] = S. cerevisiae deletion strains, locus YOR061W, strain CKA2, stronger effect = lower value

Measured: normalized growth

COC(=O)c1cnn(-c2c(Cl)cccc2Cl)c1C=C(C#N)C#N
active: S. cerevisiae deletion strains, locus YLR113W, strain HOG1, stronger effect = lower value 0.748 | S. cerevisiae deletion strains, locus YPL256C, strain CLN2, stronger effect = lower value 0.781
inactive: S. cerevisiae deletion strains, locus YAR019C, strain CDC15, stronger effect = lower value 0.939 | S. cerevisiae deletion strains, locus YBL105C, strain PKC1, stronger effect = lower value 0.957 | S. cerevisiae deletion strains, locus YBR135W, strain CKS1, stronger effect = lower value 0.954 | S. cerevisiae deletion strains, locus YBR136W, strain MEC1, stronger effect = lower value 0.952 | S. cerevisiae deletion strains, locus YBR160W, strain CDC28, stronger effect = lower value 0.955 | S. cerevisiae deletion strains, locus YDL017W, strain CDC7, stronger effect = lower value 0.953 | S. cerevisiae deletion strains, locus YDL028C, strain MPS1, stronger effect = lower value 0.946 | [1] 0.944 | S. cerevisiae deletion strains, locus YDL108W, strain KIN28, stronger effect = lower value 0.961 | S. cerevisiae deletion strains, locus YDL132W, strain cdc53, stronger effect = lower value 0.942 | S. cerevisiae deletion strains, locus YDL214C, strain PRR2, stronger effect = lower value 0.966 | S. cerevisiae deletion strains, locus YDR052C, strain DBF4, stronger effect = lower value 0.948 | S. cerevisiae deletion strains, locus YDR054C, strain cdc34, stronger effect = lower value 0.943 | S. cerevisiae deletion strains, locus YDR226W, strain ADK1, stronger effect = lower value 0.956 | S. cerevisiae deletion strains, locus YDR477W, strain SNF1, stronger effect = lower value 0.972 | S. cerevisiae deletion strains, locus YER123W, strain YCK3, stronger effect = lower value 0.954 | S. cerevisiae deletion strains, locus YER133W, strain GLC7, stronger effect = lower value 0.922 | S. cerevisiae deletion strains, locus YFL009W, strain cdc4, stronger effect = lower value 0.936 | S. cerevisiae deletion strains, locus YFL029C, strain CAK1, stronger effect = lower value 0.954 | S. cerevisiae deletion strains, locus YFR003C, strain YPI1, stronger effect = lower value 0.95 | S. cerevisiae deletion strains, locus YFR019W, strain FAB1, stronger effect = lower value 0.966 | S. cerevisiae deletion strains, locus YFR028C, strain CDC14, stronger effect = lower value 0.949 | S. cerevisiae deletion strains, locus YGR040W, strain KSS1, stronger effect = lower value 0.944 | S. cerevisiae deletion strains, locus YGR052W, strain FMP48, stronger effect = lower value 0.93 | S. cerevisiae deletion strains, locus YGR092W, strain DBF2, stronger effect = lower value 0.912 | S. cerevisiae deletion strains, locus YHR079C, strain IRE1, stronger effect = lower value 0.775 | S. cerevisiae deletion strains, locus YHR082C, strain KSP1, stronger effect = lower value 1.1 | S. cerevisiae deletion strains, locus YHR205W, strain SCH9, stronger effect = lower value 1 | S. cerevisiae deletion strains, locus YIL147C, strain SLN1, stronger effect = lower value 0.947 | [2] 0.782 | S. cerevisiae deletion strains, locus YJL128C, strain PBS2, stronger effect = lower value 0.969 | S. cerevisiae deletion strains, locus YJL157C, strain FAR1, stronger effect = lower value 0.962 | S. cerevisiae deletion strains, locus YJR016C, strain ILV3, stronger effect = lower value 0.955 | S. cerevisiae deletion strains, locus YJR066W, strain TOR1 (second series), stronger effect = lower value 0.964 | S. cerevisiae deletion strains, locus YJR066W, strain TOR1, stronger effect = lower value 1.08 | S. cerevisiae deletion strains, locus YKL048C, strain ELM1, stronger effect = lower value 0.922 | S. cerevisiae deletion strains, locus YKL067W, strain YNK1, stronger effect = lower value 0.955 | S. cerevisiae deletion strains, locus YKL101W, strain HSL1, stronger effect = lower value 0.958 | S. cerevisiae deletion strains, locus YKL193C, strain SDS22, stronger effect = lower value 0.949 | S. cerevisiae deletion strains, locus YKL203C, strain TOR2, stronger effect = lower value 1.03 | S. cerevisiae deletion strains, locus YLR133W, strain CKI1, stronger effect = lower value 0.968 | S. cerevisiae deletion strains, locus YLR403W, strain SFP1, stronger effect = lower value 0.975 | S. cerevisiae deletion strains, locus YML070W, strain DAK1, stronger effect = lower value 0.961 | S. cerevisiae deletion strains, locus YMR001C, strain CDC5, stronger effect = lower value 0.953 | S. cerevisiae deletion strains, locus YMR205C, strain PFK2 (second series), stronger effect = lower value 0.975 | S. cerevisiae deletion strains, locus YMR277W, strain FCP1, stronger effect = lower value 0.949 | S. cerevisiae deletion strains, locus YNL006W, strain LST8, stronger effect = lower value 0.955 | S. cerevisiae deletion strains, locus YNL020C, strain ARK1, stronger effect = lower value 0.969 | S. cerevisiae deletion strains, locus YNL161W, strain CBK1, stronger effect = lower value 0.94 | S. cerevisiae deletion strains, locus YNL183C, strain NPR1, stronger effect = lower value 0.863 | S. cerevisiae deletion strains, locus YNL207W, strain RIO2, stronger effect = lower value 0.95 | S. cerevisiae deletion strains, locus YNL222W, strain SSU72, stronger effect = lower value 0.966 | S. cerevisiae deletion strains, locus YNL307C, strain MCK1 (second series), stronger effect = lower value 0.986 | S. cerevisiae deletion strains, locus YOL078W, strain AVO1, stronger effect = lower value 0.946 | S. cerevisiae deletion strains, locus YOL136C, strain PFK27, stronger effect = lower value 0.969 | [3] 0.95 | S. cerevisiae deletion strains, locus YOR119C, strain RIO1, stronger effect = lower value 0.961 | S. cerevisiae deletion strains, locus YOR231W, strain MKK1, stronger effect = lower value 0.797 | S. cerevisiae deletion strains, locus YOR329C, strain SCD5, stronger effect = lower value 0.947 | S. cerevisiae deletion strains, locus YPL031C, strain PHO85, stronger effect = lower value 0.948 | S. cerevisiae deletion strains, locus YPL153C, strain RAD53, stronger effect = lower value 0.938 | S. cerevisiae deletion strains, locus YPL204W, strain HRR25, stronger effect = lower value 0.956 | S. cerevisiae deletion strains, locus YPL209C, strain IPL1, stronger effect = lower value 0.954 | S. cerevisiae deletion strains, locus YPR025C, strain CCL1, stronger effect = lower value 0.942 | S. cerevisiae deletion strains, locus YPR106W, strain ISR1, stronger effect = lower value 0.942 | S. cerevisiae deletion strains, locus YPR111W, strain DBF20, stronger effect = lower value 0.953 | S. cerevisiae deletion strains, strain NNK1, stronger effect = lower value 0.969 | S. cerevisiae deletion strains, strain TSCII, stronger effect = lower value 0.943

O=C(O)/C=C1\CCCc2ccccc2C1O (stereo unspecified)
inactive: S. cerevisiae deletion strains, locus YAL013W, strain DEP1, stronger effect = lower value 1.01 | S. cerevisiae deletion strains, locus YBR021W, strain FUR4, stronger effect = lower value 1.01 | S. cerevisiae deletion strains, locus YBR229C, strain ROT2, stronger effect = lower value 0.965 | S. cerevisiae deletion strains, locus YCL029C, strain bik1, stronger effect = lower value 0.982 | S. cerevisiae deletion strains, locus YDL035C, strain GPR1, stronger effect = lower value 0.993 | S. cerevisiae deletion strains, locus YDL074C, strain BRE1, stronger effect = lower value 0.96 | [1] 0.988 | S. cerevisiae deletion strains, locus YDL134C, strain PPH21, stronger effect = lower value 0.992 | S. cerevisiae deletion strains, locus YDL185W, strain tfp1, stronger effect = lower value 0.945 | S. cerevisiae deletion strains, locus YDL192W, strain arf1, stronger effect = lower value 0.977 | S. cerevisiae deletion strains, locus YDR101C, strain arx1, stronger effect = lower value 0.993 | S. cerevisiae deletion strains, locus YDR150W, strain NUM1, stronger effect = lower value 0.991 | S. cerevisiae deletion strains, locus YDR162C, strain NBP2, stronger effect = lower value 0.987 | S. cerevisiae deletion strains, locus YDR318W, strain mcm21, stronger effect = lower value 0.985 | S. cerevisiae deletion strains, locus YDR388W, stronger effect = lower value 0.989 | S. cerevisiae deletion strains, locus YDR502C, strain sam2, stronger effect = lower value 0.976 | S. cerevisiae deletion strains, locus YEL061C, strain CIN8, stronger effect = lower value 0.995 | S. cerevisiae deletion strains, locus YER110C, stronger effect = lower value 0.982 | S. cerevisiae deletion strains, locus YER155C, strain BEM2, stronger effect = lower value 1.01 | S. cerevisiae deletion strains, locus YER167W, strain BCK2, stronger effect = lower value 0.998 | S. cerevisiae deletion strains, locus YGL078C, strain dbp3, stronger effect = lower value 0.992 | S. cerevisiae deletion strains, locus YGL086W, strain mad1, stronger effect = lower value 0.991 | S. cerevisiae deletion strains, locus YGL248W, strain PDE1, stronger effect = lower value 0.979 | S. cerevisiae deletion strains, locus YGR078C, strain PAC10, stronger effect = lower value 1 | S. cerevisiae deletion strains, locus YGR135W, strain pre9, stronger effect = lower value 0.98 | S. cerevisiae deletion strains, locus YGR229C, strain SMI1, stronger effect = lower value 0.997 | S. cerevisiae deletion strains, locus YGR252W, strain gcn5, stronger effect = lower value 0.962 | S. cerevisiae deletion strains, locus YHR030C, strain SLT2, stronger effect = lower value 1.01 | S. cerevisiae deletion strains, locus YHR079C, strain IRE1 (second series), stronger effect = lower value 0.992 | S. cerevisiae deletion strains, locus YHR094C, strain hxt1, stronger effect = lower value 0.984 | S. cerevisiae deletion strains, locus YHR129C, strain ARP1, stronger effect = lower value 0.992 | S. cerevisiae deletion strains, locus YHR200W, strain rpn10, stronger effect = lower value 0.989 | S. cerevisiae deletion strains, locus YIL066C, strain RNR3, stronger effect = lower value 0.996 | S. cerevisiae deletion strains, locus YIL073C, strain SPO22, stronger effect = lower value 0.974 | S. cerevisiae deletion strains, locus YIL125W, strain kgd1, stronger effect = lower value 0.975 | S. cerevisiae deletion strains, locus YIR030C, strain dcg1, stronger effect = lower value 0.988 | [2] 1.01 | S. cerevisiae deletion strains, locus YJL134W, strain LCB3, stronger effect = lower value 0.986 | S. cerevisiae deletion strains, locus YJL168C, strain set2, stronger effect = lower value 0.986 | S. cerevisiae deletion strains, locus YJL187C, strain SWE1 (second series), stronger effect = lower value 0.99 | S. cerevisiae deletion strains, locus YJR043C, strain POL32, stronger effect = lower value 0.998 | S. cerevisiae deletion strains, locus YJR075W, strain HOC1, stronger effect = lower value 0.985 | S. cerevisiae deletion strains, locus YKL009W, strain mrt4, stronger effect = lower value 0.955 | S. cerevisiae deletion strains, locus YKL068W, stronger effect = lower value 0.981 | S. cerevisiae deletion strains, locus YKL085W, strain MDH1 (second series), stronger effect = lower value 0.98 | S. cerevisiae deletion strains, locus YKL085W, strain MDH1, stronger effect = lower value 0.98 | S. cerevisiae deletion strains, locus YKL190W, strain CNB1, stronger effect = lower value 0.996 | S. cerevisiae deletion strains, locus YKR001C, strain vps1, stronger effect = lower value 0.978 | S. cerevisiae deletion strains, locus YLR039C, strain RIC1, stronger effect = lower value 0.944 | S. cerevisiae deletion strains, locus YLR058C, strain SHM2, stronger effect = lower value 0.988 | S. cerevisiae deletion strains, locus YLR102C, strain apc9, stronger effect = lower value 0.977 | S. cerevisiae deletion strains, locus YLR262C, strain YPT6, stronger effect = lower value 0.937 | S. cerevisiae deletion strains, locus YLR268W, strain sec22, stronger effect = lower value 0.984 | S. cerevisiae deletion strains, locus YLR330W, strain CHS5, stronger effect = lower value 0.998 | S. cerevisiae deletion strains, locus YLR342W, strain FKS1 (second series), stronger effect = lower value 0.983 | S. cerevisiae deletion strains, locus YLR371W, strain rom2, stronger effect = lower value 0.975 | S. cerevisiae deletion strains, locus YLR418C, strain cdc73, stronger effect = lower value 0.989 | S. cerevisiae deletion strains, locus YML016C, strain PPZ1, stronger effect = lower value 0.964 | S. cerevisiae deletion strains, locus YML032C, strain rad52, stronger effect = lower value 0.982 | S. cerevisiae deletion strains, locus YML124C, strain tub3, stronger effect = lower value 0.992 | S. cerevisiae deletion strains, locus YMR078C, strain ctf18, stronger effect = lower value 0.977 | S. cerevisiae deletion strains, locus YMR223W, strain ubp8, stronger effect = lower value 0.991 | S. cerevisiae deletion strains, locus YMR263W, strain SAP30, stronger effect = lower value 0.952 | S. cerevisiae deletion strains, locus YMR307W, strain GAS1, stronger effect = lower value 0.991 | S. cerevisiae deletion strains, locus YNL067W, strain RPL9B, stronger effect = lower value 0.998 | S. cerevisiae deletion strains, locus YNL128W, strain TEP1, stronger effect = lower value 0.976 | S. cerevisiae deletion strains, locus YNL153C, strain GIM3, stronger effect = lower value 0.998 | S. cerevisiae deletion strains, locus YNL233W, strain BNI4, stronger effect = lower value 1.01 | S. cerevisiae deletion strains, locus YNL250W, strain rad50, stronger effect = lower value 0.979 | S. cerevisiae deletion strains, locus YNL271C, strain bni1, stronger effect = lower value 0.987 | S. cerevisiae deletion strains, locus YNL298W, strain CLA4, stronger effect = lower value 0.964 | S. cerevisiae deletion strains, locus YNL307C, strain MCK1, stronger effect = lower value 0.986 | S. cerevisiae deletion strains, locus YNL322C, strain KRE1, stronger effect = lower value 0.986 | S. cerevisiae deletion strains, locus YNR052C, strain pop2, stronger effect = lower value 0.989 | S. cerevisiae deletion strains, locus YOL006C, strain TOP1, stronger effect = lower value 0.983 | S. cerevisiae deletion strains, locus YOL012C, strain htz1 0.943 | S. cerevisiae deletion strains, locus YOL147C, strain pex11, stronger effect = lower value 0.991 | [3] 0.974 | S. cerevisiae deletion strains, locus YOR069W, strain VPS5, stronger effect = lower value 1 | S. cerevisiae deletion strains, locus YOR136W, strain idh2, stronger effect = lower value 0.995 | S. cerevisiae deletion strains, locus YOR144C, strain elg1, stronger effect = lower value 0.991 | S. cerevisiae deletion strains, locus YOR184W, strain ser1, stronger effect = lower value 0.985 | S. cerevisiae deletion strains, locus YOR316C, strain cot1, stronger effect = lower value 0.975 | S. cerevisiae deletion strains, locus YPL055C, strain LGE1, stronger effect = lower value 0.971 | S. cerevisiae deletion strains, locus YPL241C, strain CIN2, stronger effect = lower value 0.997 | S. cerevisiae deletion strains, locus YPR119W, strain clb2, stronger effect = lower value 0.995 | S. cerevisiae deletion strains, locus YPR141C, strain kar3, stronger effect = lower value 0.964 | S. cerevisiae deletion strains, locus YPR163C, strain tif3, stronger effect = lower value 0.99 | S. cerevisiae deletion strains, locus YPR167C, strain met16, stronger effect = lower value 0.987 | S. cerevisiae deletion strains, strain wtn01, stronger effect = lower value 0.98 | S. cerevisiae strains, strain wild type, stronger effect = lower value 0.991
